The test system of assay [1] is Wnt5a (protein binding on small-molecule microarray). In words: small molecules binding Wnt5a protein – biophysical, small-molecule microarray, 635/667 nm fluorescence, primary screen (AID 1142).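 Also: fluorescence read at 667 nm with signal to noise per printed feature.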 The note with it: 635 nm fluorescence, higher = more signal.
A short description of assay [2]: ATP-based viability of Huh7 replicon cells – cell-based, CellTiter-Glo luminescence, basal, 48 h, cytotoxicity control for HCV replication inhibitor project, primary screen (AID 1143).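 Also: Huh7 hepatoma cells carrying a hepatitis C replication reporter with no stimulus; test concentration not given here.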 The note with it: higher = more signal, called active from +8 up or from −8 down.
The nature of assay [3]: Pseudomonas biofilm growth suppression – PAO1 strain, BacTiter-Glo luminescence, LB-PBS, primary screen (AID 1144). To be noted: P. aeruginosa PAO1 biofilm, 12 h, higher = more signal.
A short description of assay [4]: basal CRE-LacZ reporter activity in PC12 – cell-based, unstimulated, primary screen (AID 1145). To be noted: no forskolin, luminescence, 4.5 h, higher = more signal, called active from +8 up or from −8 down.
Assay [5] can be described thus: forskolin-driven CRE-LacZ activity in PC12 – cell-based, CRE-LacZ reporter, forskolin-stimulated, primary screen (AID 1146).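 Also: PC12 cells with 6xCRE LacZ reporter stimulated by forskolin 10 µM; beta-galactosidase reporter signal reflecting CREB driven transcription.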 To be noted: luminescence, 4.5 h, higher = more signal, called active from +8 up or from −8 down.
In assay [6] the target is Streptavidin (Streptomyces avidinii) (UniProt P22629). In words: compounds binding control protein streptavidin – biophysical, small-molecule microarray, 635/667 nm fluorescence, artefact control for SMM compound annotation, primary screen (AID 1147).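 Also: signal reflects streptavidin binding to arrayed compounds as a control protein.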 To be noted: higher = more signal.
Assay [7] in a line: probe aInhba binding on compound microarray – biochemical, small-molecule microarray, 635/667 nm fluorescence, primary screen (AID 1148).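 Also: score merges 667nm spot fluorescence with signal-to-noise for antibody binding to printed compounds.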 To be noted: higher = more signal.
The target in assay [8] is Torsin-1A (Homo sapiens) (UniProt O14656). In words: TOR1A wild-type binding on microarray – cell lysate, small-molecule microarray, lysate, 635/667 nm, primary screen (AID 1149). The note with it: COS7 hTOR1A-WT lysate, 635 nm fluorescence, higher = more signal.
For assay [9] the target is unchanged. Nature of the assay: torsin A mutant lysate binding on microarrays – cell lysate, small-molecule microarray, COS7 lysate, 635/667 nm fluorescence, primary screen (AID 1150).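 Also: score pools 667 nm emission and signal to noise measuring lysate protein binding.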 To be noted: COS7 hTOR1A mutant lysate, 635 nm fluorescence, higher = more signal.
Assay [10] has as its system Sonic hedgehog protein (Shh). In words: Sonic hedgehog microarray binding compounds – biochemical, small-molecule microarray, 635/667 nm fluorescence, primary screen (AID 1151).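 Also: Shh protein binding to compounds spotted on small-molecule microarray slides; score combines spot fluorescence intensity with signal-to-noise across triplicate slides.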 The note with it: 635 nm fluorescence, higher = more signal.
The nature of assay [11]: optical density shifts of acrAB sulA E. coli – strain DRC41, OD650, 48 h, E. coli filamentation inducer project, primary screen (AID 1152).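 Also: E. coli MC1000 strain DRC41 lacking acrAB efflux pump and sulA.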 To be noted: higher = more signal, called active from +8 up or from −8 down.
The nature of assay [12]: probe aLefty1 binding on compound microarray – biochemical, small-molecule microarray, 635/667 nm fluorescence, primary screen (AID 1153).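 Also: score merges spot fluorescence with signal-to-noise ratio from the scanned slide images.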 To be noted: higher = more signal.
The nature of assay [13]: plasmodial surface anion channel blockers, osmotic lysis – cell-based, P. falciparum Indochina, OD700, 1 h, primary screen (AID 1154). The note with it: P. falciparum Indochina infected RBC osmotic lysis, higher = more signal, called active from +8 up or from −8 down.
The nature of assay [14]: plasmodial surface anion channel blockers, osmotic lysis – cell-based, P. falciparum Indochina, OD700, 2 h, primary screen (AID 1155).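 Also: lysis reports solute entry through the parasite surface anion channel PSAC.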 To be noted: P. falciparum Indochina infected erythrocytes, higher = more signal, called active from +8 up or from −8 down.
A short description of assay [15]: changes in parasitized red cell lysis, either direction – P. falciparum Indochina, OD700, 3 h, PSAC antagonist project, primary screen (AID 1156). To be noted: P. falciparum-infected erythrocytes, osmotic lysis, higher = more signal, called active from +8 up or from −8 down.
Assay [16] is described as follows: plasmodial surface anion channel blockers, osmotic lysis – cell-based, P. falciparum Indochina, OD700, 18 h, primary screen (AID 1157). The note with it: P. falciparum Indochina infected erythrocytes, osmotic lysis OD700, 18 h; higher = more signal, called active from +8 up or from −8 down.
The nature of assay [17]: S6 kinase pathway phospho-S6 level changes – cell-based, A549, cytoblot, luminescence, serum-stimulated, primary screen (AID 1158).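 Also: serum-stimulated A549 lung adenocarcinoma cells; signal is phosphorylated S6 detected by cytoblot immunostaining with HRP secondary.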 The note with it: 5 h, higher = more signal.
Assay [18] deals with NADPH oxidase 2 (Homo sapiens) (UniProt P04839). Nature of the assay: compounds shifting NOX2 Amplex Red fluorescence – cell-based, HEK293-NOX2, PMA-stimulated, NOX inhibitor project, primary screen (AID 1159). Also: test concentration not given here. The note with it: 45 min, higher = more signal, called active from +8 up or from −8 down.
Assay [19] deals with NADPH oxidase 4 (Homo sapiens) (UniProt Q9NPH5). Nature of the assay: compounds shifting NOX4 Amplex Red fluorescence – cell-based, HEK293-NOX4, tetracycline-induced, NOX inhibitor project, primary screen (AID 1160). To be noted: HEK293-NOX4, Amplex Red H2O2 fluorescence, 45 min; higher = more signal, called active from +8 up or from −8 down.
Assay [20] addresses NADPH oxidase 5 (Homo sapiens) (UniProt Q96PH1). Nature of the assay: compounds shifting NOX5 Amplex Red fluorescence – cell-based, HEK293-NOX5, NOX inhibitor project, primary screen (AID 1161). The note with it: HEK293-NOX5, ionomycin, 45 min, higher = more signal.

Activity calls are given as the source filed them. Unless noted, no rule for the calls is given here.

Torsin-1A (Homo sapiens), sequence (O14656 whole entry, looked up): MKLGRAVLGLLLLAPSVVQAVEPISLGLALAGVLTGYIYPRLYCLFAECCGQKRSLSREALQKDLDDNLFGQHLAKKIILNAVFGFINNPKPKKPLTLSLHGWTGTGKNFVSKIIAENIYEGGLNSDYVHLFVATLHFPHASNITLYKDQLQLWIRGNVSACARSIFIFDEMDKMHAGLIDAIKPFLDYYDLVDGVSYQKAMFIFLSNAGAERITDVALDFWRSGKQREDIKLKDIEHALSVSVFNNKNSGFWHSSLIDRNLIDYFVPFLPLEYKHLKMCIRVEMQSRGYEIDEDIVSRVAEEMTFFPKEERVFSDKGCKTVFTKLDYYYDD
Streptavidin (Streptomyces avidinii), sequence (P22629 whole entry, looked up): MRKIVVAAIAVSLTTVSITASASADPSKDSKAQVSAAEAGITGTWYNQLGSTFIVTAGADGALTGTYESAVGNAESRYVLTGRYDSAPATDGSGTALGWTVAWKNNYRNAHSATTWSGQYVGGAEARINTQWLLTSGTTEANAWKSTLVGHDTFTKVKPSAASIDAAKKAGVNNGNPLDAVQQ
NADPH oxidase 2 (Homo sapiens), sequence (P04839 whole entry, looked up): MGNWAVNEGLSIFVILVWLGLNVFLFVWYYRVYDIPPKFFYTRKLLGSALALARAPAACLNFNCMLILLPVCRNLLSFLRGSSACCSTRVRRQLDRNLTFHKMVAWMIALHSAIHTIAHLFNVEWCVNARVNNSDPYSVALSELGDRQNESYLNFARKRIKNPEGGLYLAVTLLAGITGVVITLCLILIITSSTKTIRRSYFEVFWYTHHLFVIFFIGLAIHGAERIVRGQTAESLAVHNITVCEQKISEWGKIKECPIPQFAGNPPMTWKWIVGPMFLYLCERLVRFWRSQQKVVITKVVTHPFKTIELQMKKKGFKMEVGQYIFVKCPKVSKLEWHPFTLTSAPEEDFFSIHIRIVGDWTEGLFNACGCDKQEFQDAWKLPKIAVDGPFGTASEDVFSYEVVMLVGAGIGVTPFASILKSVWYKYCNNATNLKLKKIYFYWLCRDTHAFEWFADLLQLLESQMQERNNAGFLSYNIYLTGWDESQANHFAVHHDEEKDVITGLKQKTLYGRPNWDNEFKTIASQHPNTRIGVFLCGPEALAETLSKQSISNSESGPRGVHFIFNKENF
NADPH oxidase 4 (Homo sapiens), sequence (Q9NPH5 whole entry, looked up): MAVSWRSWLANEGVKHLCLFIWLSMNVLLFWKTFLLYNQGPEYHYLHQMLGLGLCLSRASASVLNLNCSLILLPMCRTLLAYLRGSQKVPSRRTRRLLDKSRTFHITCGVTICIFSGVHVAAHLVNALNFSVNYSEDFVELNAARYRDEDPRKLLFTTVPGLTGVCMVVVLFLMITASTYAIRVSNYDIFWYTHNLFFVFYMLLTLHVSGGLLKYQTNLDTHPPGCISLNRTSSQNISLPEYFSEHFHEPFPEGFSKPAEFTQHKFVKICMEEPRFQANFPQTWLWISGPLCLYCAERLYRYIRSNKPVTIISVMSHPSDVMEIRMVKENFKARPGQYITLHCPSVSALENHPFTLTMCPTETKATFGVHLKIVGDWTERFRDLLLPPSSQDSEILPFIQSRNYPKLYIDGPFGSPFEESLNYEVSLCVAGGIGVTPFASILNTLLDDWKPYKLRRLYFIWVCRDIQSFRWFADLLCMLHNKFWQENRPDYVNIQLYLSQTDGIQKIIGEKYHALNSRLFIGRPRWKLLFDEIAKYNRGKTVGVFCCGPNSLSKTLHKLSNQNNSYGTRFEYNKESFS
NADPH oxidase 5 (Homo sapiens), sequence (Q96PH1 whole entry, looked up): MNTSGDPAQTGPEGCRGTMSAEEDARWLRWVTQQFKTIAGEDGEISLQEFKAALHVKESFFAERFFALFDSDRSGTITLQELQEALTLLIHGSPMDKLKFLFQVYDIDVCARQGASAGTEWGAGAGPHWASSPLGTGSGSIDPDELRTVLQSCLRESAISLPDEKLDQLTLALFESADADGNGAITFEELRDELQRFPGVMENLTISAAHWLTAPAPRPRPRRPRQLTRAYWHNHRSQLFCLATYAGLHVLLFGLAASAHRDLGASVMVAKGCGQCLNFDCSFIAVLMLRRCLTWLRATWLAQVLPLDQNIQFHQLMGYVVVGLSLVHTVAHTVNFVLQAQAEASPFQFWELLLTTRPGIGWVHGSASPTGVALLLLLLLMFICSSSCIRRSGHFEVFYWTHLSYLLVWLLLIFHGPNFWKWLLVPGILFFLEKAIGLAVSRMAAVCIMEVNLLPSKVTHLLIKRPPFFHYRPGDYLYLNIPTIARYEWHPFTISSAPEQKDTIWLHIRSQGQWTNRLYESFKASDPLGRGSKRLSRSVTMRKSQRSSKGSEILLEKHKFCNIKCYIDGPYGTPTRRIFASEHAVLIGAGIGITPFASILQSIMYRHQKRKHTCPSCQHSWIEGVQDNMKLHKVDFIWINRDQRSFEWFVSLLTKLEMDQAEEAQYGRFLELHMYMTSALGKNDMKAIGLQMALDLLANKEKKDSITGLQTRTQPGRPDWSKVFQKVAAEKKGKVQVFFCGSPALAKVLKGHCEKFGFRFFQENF

For `O=C1C2C=CC(C(O)Cc3ccccc3)N(n3cnnc3)C2C(=O)N1Cc1ccccc1` (stereo not given), the composite z-score in [1] is 0.0769; in assay [6], 0.0646; in assay [7] it was -0.0118; with Torsin-1A (Homo sapiens) [8] it was -0.0992; with Torsin-1A (Homo sapiens) [9], 1.05; in assay [10] it was -0.373. Also, the composite z-score in assay [12] worked out at 0.333. In addition, the z-score in [2] is 0.0633 (inactive); in assay [3], 0.0973 (inactive); in assay [4], -0.0696 (inactive); in [5], -0.413 (inactive); in assay [11], -1.07 (inactive); in assay [13] it was 1.78 (inactive). For the same compound, the z-score in [14] is 1.06 (inactive); in [15] it was 1.04 (inactive); in [16], 0.587 (inactive); in [17] it was -0.309; in assay [18], -0.112 (inactive); in assay [19], -1.69 (inactive). Also, the z-score in [20] was -1.36.
In the case of `C=C(CCCC)C(=O)CC[C@@H](OC(=O)c1ccccc1-c1ccccc1C(=O)O)c1ccc(OCCO)cc1`, the composite z-score is 0.27 in assay [1]; -0.074 in assay [6]; -0.128 in [7]; 0.803 in the assay with Torsin-1A (Homo sapiens) [8]; 0.427 in the assay with Torsin-1A (Homo sapiens) [9]; 0.586 in [10]. The compound further displayed a composite z-score in assay [12] of -0.23. In addition, the z-score in assay [2] is 0.142 (inactive); in [3] it was -0.385 (inactive); in [4], -0.336 (inactive); in [5], 1.8 (inactive); in assay [11], -0.181 (inactive); in assay [13] it was 17.2 (active). In addition, the z-score in assay [14] was 1.73 (inactive); in [15], 1.15 (inactive); in [16], 0.602 (inactive); in assay [17], 0.276; in assay [18], 2.45 (inactive); in assay [19], 0.216 (inactive). The z-score in assay [20] is -0.936.
Regarding `C=CC[C@@]12N=C(c3ccc(OCCCO)cc3)O[C@@H]1c1ccccc1N(C)C2=O`, the composite z-score is 1.25 in assay [1]; 0.248 in assay [6]; 0.268 in assay [7]; -0.0951 with Torsin-1A (Homo sapiens) [8]; 0.713 with Torsin-1A (Homo sapiens) [9]; 1.42 in assay [10]. Also, in [12], the composite z-score worked out at 0.349. Moreover, the z-score in assay [2] is -4.44 (inactive); in assay [3] it was -0.0229 (inactive); in assay [4] it was 0.297 (inactive); in [5], -0.845 (inactive); in assay [11], 1.12 (inactive); in [13], 33.2 (active). Besides, the z-score was 32.3 (active) in assay [14]; 2.02 (inactive) in [15]; 3.46 (inactive) in assay [16]; 0.368 in assay [17]; -2.99 (inactive) in assay [18]; -0.963 (inactive) in [19]. In assay [20], the z-score was -1.85.
Take `COC(=O)C[C@H]1O[C@]2(C(=O)N(C)c3ccccc32)[C@@H](C)[C@@H]1[Si](C)(C)F`: the composite z-score is 0.56 in assay [1]; 0.454 in assay [6]; 0.0301 in assay [7]; 0.142 with Torsin-1A (Homo sapiens) [8]; 0.164 with Torsin-1A (Homo sapiens) [9]; 1.79 in assay [10]. Besides, the composite z-score in assay [12] was 0.0982. Moreover, the z-score was -1.18 (inactive) in [2]; -0.852 (inactive) in assay [3]; 1.03 (inactive) in assay [4]; -0.383 (inactive) in assay [5]; 2.91 (inactive) in assay [11]; -0.0899 (inactive) in assay [13]. Besides, the z-score in assay [14] is -0.562 (inactive); in assay [15], -0.338 (inactive); in [16] it was -2.12 (inactive); in [17], 1.26; in assay [18], -0.771 (inactive); in assay [19], 0.555 (inactive). In [20], the z-score amounted to 1.45.
Take `CC(C)[Si](C#Cc1ccc(Oc2ccccc2)cc1)(O[Si](C#Cc1ccc(Oc2ccccc2)cc1)(C(C)C)C(C)C)C(C)C`: the composite z-score is 0.253 in assay [1]; -0.286 in assay [6]; 0.0403 in [7]; 0.567 in the assay with Torsin-1A (Homo sapiens) [8]; 0.514 in the assay with Torsin-1A (Homo sapiens) [9]; 1.05 in assay [10]. Moreover, the composite z-score in assay [12] is -0.103. The z-score in assay [2] is 0.479 (inactive); in assay [3], -0.614 (inactive); in assay [4], 0.6 (inactive); in [5] it was -0.378 (inactive); in assay [11], 0.555 (inactive); in [13] it was 2.62 (inactive). Besides, the z-score in [14] is 1.85 (inactive); in assay [15] it was 0.226 (inactive); in [16] it was 1.39 (inactive); in assay [17], 0.335; in assay [18] it was 1.49 (inactive); in assay [19] it was 1.46 (inactive). The z-score in assay [20] is -1.34.

(Values after PubChem BioAssay.)
